A selection: hits, their analogues and other compounds. The true share with any hit is near 11%.
PNC assembly inh – blocks assembly of the perinucleolar compartment; PC3M PTB-GFP, PNC prevalence imaging, 16 h; stronger effect = lower value; activity change (PNC), negative = inhibition, % at 10 µM; 140,000 compounds, 3.1% hits;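 active = readout at or below -70, meaning at least 70% loss of cells showing the perinucleolar compartment, a nuclear body marking cancer cells; inconclusive = readout between -30 and a set limit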;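 also: plate controls were DMSO wells for no effect and camptothecin positive control wells for full effect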
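Read-out is percentage of cells bearing a perinucleolar compartment, from automated 20x imaging of fixed, Hoechst-stained PC3M PTB-GFP cells. Cells were seeded 4 h, then exposed 16 h to compound (23 nl of library stock) in duplicate plates.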
HPGD block – blocks human HPGD enzyme activity; P15428; purified HPGD, NADH fluorescence kinetic, PGE2 substrate; Potency, µM, for the others: at the top dose activity change, negative = inhibition, actives largely listed as inhibitors; 150,000 compounds, 4.3% hits; active = well fitted inhibition curve with a large enough effect, not every such curve was filed as active; inconclusive = small, poorly fitted or top-dose-only effect, or another doubt; inactive = no such curve, though single readings can be large or run the other way; also: potency is read from the fitted curve at half-maximal effect; % is scaled to controls: 0 for no effect and ±100 for the full control effect
Target sequence (P15428 whole entry, looked up): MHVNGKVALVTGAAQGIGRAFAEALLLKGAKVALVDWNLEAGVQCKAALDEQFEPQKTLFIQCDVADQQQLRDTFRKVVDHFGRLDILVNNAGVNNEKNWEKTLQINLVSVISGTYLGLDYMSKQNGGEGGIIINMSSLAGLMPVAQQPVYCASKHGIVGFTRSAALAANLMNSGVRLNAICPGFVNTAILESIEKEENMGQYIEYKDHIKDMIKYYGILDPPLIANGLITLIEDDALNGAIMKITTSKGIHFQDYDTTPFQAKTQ
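20 nM HPGD preincubated 15 min at room temperature with compound in 50 mM Tris-HCl pH 8, 0.01% Tween 20. Started with 1 mM NAD+ and 30 uM prostaglandin E2; NADH fluorescence (360/450 nm) read 5 times over 30-s intervals, last minus first.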
HTT ATP protect – protects HTT-Q103 PC12 cells, measured by ATP | 230,000 compounds, 0.14% hits | PC12 HTT-Q103 induced, cytoprotection, ATP luminescence, 40 h | Potency, µM (doses to about 56.4 µM), without a hit: cytoprotection (ATP increase), actives largely listed as activators; also: potency is read from the fitted curve at half-maximal effect; % of control where 0% means no effect; nearly all actives have a fitted effect of over 45% in size
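PC12 cells with ecdysone-inducible HTT exon 1 Q103-GFP, induced with 100 nM tebufenozide and co-treated with library compounds in a dose series (1536-well, 1500 cells/well). Cytoprotection read as ATP content by ATPlite luminescence.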
HttQ103 aggreg – inhibitors of mutant huntingtin aggregate formation in PC12 cells. PC12 HttQ103-GFP aggregates, Acumen cytometry, 40 h. Potency, µM (highest dose often 46.1 µM), without a hit: at the highest dose activity change, negative = inhibition, most hits filed as inhibitors. 220,000 compounds, 1.1% hits. AID 1688; also: potency is read from the fitted curve at half-maximal effect; % is scaled to controls: 0 for no effect and ±100 for the full control effect; nearly all actives have a fitted effect of over 60% in size
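PC12 cells with ecdysone-inducible HTT exon1 Q103-GFP, induced by 100 nM tebufenozide, given compounds in a concentration series. GFP aggregates (1–25 um, 6 SD above background) counted in lysates by laser-scanning cytometry, 488 nm excitation.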
ALDH1A1 inh – blocks purified human ALDH1A1 activity; Purified ALDH1A1, NADH fluorescence, propionaldehyde substrate; 220,000 compounds, 7.3% hits; Potency, µM (highest dose often 75.3 µM), for inactives: top-dose activity, negative = inhibition, most hits filed as inhibitors; active = well fitted inhibition curve with a large enough effect, not every such curve was filed as active; inconclusive = small, poorly fitted or top-dose-only effect, or another doubt; inactive = no such curve, though single readings can be large or run the other way;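 also: potency is read from the fitted curve at half-maximal effect; plate controls were no enzyme wells and a reference inhibitor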
RGS12 GoLoco inh – RGS12 GoLoco-Gai1 interaction inhibition; P63096; Gai1:RGS12 GoLoco peptide FP, rhodamine, 10 min; Potency, µM (series often up to 61.6 µM), without a hit: at the highest dose activity, negative = inhibition, usual class: inhibitors; 230,000 compounds, 0.44% hits; AID 880; active = well fitted inhibition curve with a large enough effect, not every such curve was filed as active; inactive = no such curve, though single readings can be large or run the other way; also: potency is read from the fitted curve at half-maximal effect; % is scaled to controls: 0 for no effect and ±100 for the full control effect; nearly all actives have a fitted effect of over 30% in size
Target sequence (P63096 whole entry, looked up): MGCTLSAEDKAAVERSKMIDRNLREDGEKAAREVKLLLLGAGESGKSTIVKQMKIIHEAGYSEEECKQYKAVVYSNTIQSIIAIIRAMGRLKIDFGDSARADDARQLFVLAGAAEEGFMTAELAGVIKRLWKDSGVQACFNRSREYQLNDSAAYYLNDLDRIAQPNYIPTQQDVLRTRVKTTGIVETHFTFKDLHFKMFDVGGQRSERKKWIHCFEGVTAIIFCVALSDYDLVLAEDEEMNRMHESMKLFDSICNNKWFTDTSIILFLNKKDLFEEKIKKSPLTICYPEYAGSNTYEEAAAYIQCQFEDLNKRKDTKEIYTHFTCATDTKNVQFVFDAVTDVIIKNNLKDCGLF
* marks the source's active call; other numbers are inactive results; ? = inconclusive; . = not tested or not shown; [ ] = dose if it differs, or a comment. Unless noted, calls follow the shape of the dose curve; as a rule, active = well fitted curve in the direction sought with a large enough effect; inconclusive = small, poorly fitted or top-dose-only effect, or another doubt; inactive = no such curve, though single readings can be large; an effect the other way counts as inactive or inconclusive.

SMILES	PNC assembly inh	HPGD block	HTT ATP protect	HttQ103 aggreg	ALDH1A1 inh	RGS12 GoLoco inh
OCC1(Cc2cccc(Cl)c2)CCCN(Cc2cnn(-c3ccccc3)c2)C1 (stereo not given)	.	.	21.2%[10 µM]	1.9%[9.22 µM]	-12.3%	6.0%
CC(=O)Nc1ccc(C(=O)Nc2nc(-c3cccnc3)cs2)cc1	.	.	0.0%[10 µM]	13.0%	10µM*	16.3%
COC(=O)C1C(=O)c2c([nH]c(C(=O)OC3CCCCCC3)c2C)CC1C (stereo not given)	-6.2	-5.5%	.	0.001µM*	?	0.4%
COCC(=O)N1CCC[C@@]2(CCN(C(c3ccccc3)c3ccccc3)C2)C1	.	-2.7%	?	.	4.6%	5.6%
O=C(NC(=S)Nc1ccc2[nH]ncc2c1)c1ccccc1	?	?	5.6%	-8.2%	10µM*	-5.2%
O=C(Cc1coc2ccc3ccccc3c12)NCc1ccccc1	-8.4	-21.8%	-4.6%	-0.3%	-13.4%	4.0%
Cc1ccc(Cn2c(SCC(=O)NCC3CCCO3)nc3c2c(=O)n(C)c(=O)n3C)cc1 (stereo not given)	.	.	22.8%[10 µM]	-16.7%[9.22 µM]	22.4µM*	14.6%
COc1ccc(C2CC(=O)C3=C(C2)Nc2ccccc2NC3c2coc3ccccc3c2=O)cc1OC (stereo not given)	?	-9.7%	-1.3%[10 µM]	-0.3%	10µM*	3.3%
CCn1c(SCC(=O)Nc2ccc(C(=O)OC)cc2)nc2cccnc21	-23.4	3.55µM*	-11.5%[10 µM]	9.9%	1.0%	-20.1%
CCN1C(=O)[C@@H]2[C@H]3C(=CC[C@H]2C1=O)C(=O)[C@H]1OC1[C@H]3O (stereo not given in full)	.	.	2.82µM*	.	-4.5%[13.5 µM]	.
COc1ccc(NC(=O)c2csc3c2CCCC3)cc1	6.4	-5.6%	-12.0%[10 µM]	-12.3%	2.0%	-3.4%
CCn1c(SCC(=O)Nc2ccc(OC)cc2)nc2nc3c(cc2c1=O)COC(C)(C)C3	.	.	-10.7%[10 µM]	4.1%[9.22 µM]	2µM*	7.4%
CCOC(=O)c1[nH]c(C)c(/C=N/O)c1C	-115.1*	?	-12.7%[10 µM]	?	3.3%	5.7%
COc1cc(/C=C2\SC(=Nc3ccccc3)N(Cc3ccco3)C2=O)ccc1OC(C)C(=O)O (stereo not given)	?	-27.4%	.	6.8%	-3.7%	12.7%
CC1(C)CC23C(=O)CCC(O)C2(C)CCC13 (stereo not given)	.	-4.0%	.	.	?	-1.8%
CCCCCn1c(SCCOCC)nc2c1c(=O)[nH]c(=O)n2C	30.6	-3.8%	-32.4%	20.9%	?	-2.3%
COC(=O)c1cn(Cc2cccc(C)c2)nn1	-9.1	-7.8%	0.1%[10 µM]	6.8%	10.4%	-1.4%
Cc1ccc(OCc2nnc(SCCN3CCOCC3)n2C)cc1	-8.8	-3.8%	-1.8%[10 µM]	-8.4%	-10.5%	-10.8%
COc1ccc(-c2nc3cnc(Nc4cccc(OC)c4)nc3n(C)c2=O)cc1	.	.	-36.4%	.	0.0%	78.4%
CCSc1nc2c(c(=O)[nH]c(=O)n2C)n1CC(O)COc1ccccc1C (stereo not given)	?	14.1µM*	-6.3%[10 µM]	5.6%	28.2µM*	2.4%
COC(=O)/C=C/c1cc(O)ccc1O	.	.	-81.6%	.	28.2µM*	2.82µM*
CC(OC(=O)c1cc(S(=O)(=O)N(C)c2ccccc2)ccc1Cl)C(=O)Nc1ccc2c(c1)OCCO2 (stereo not given)	?	-6.3%	9.0%[0.074 µM]	6.0%	-4.2%	17.4%
Cc1ccc(C)c(C(=O)CSc2n[nH]c(-c3ccncc3)n2)c1	-10.5	.	-5.5%	6.3%	5.01µM*	.
C/C(=N/NC(=S)Nc1cccc(C)c1)c1cccc([N+](=O)[O-])c1	.	.	.	.	8.91µM*	13.2%
O=C(c1ccccc1)N1CCCCC(Cl)C1=O (stereo not given)	.	.	-17.6%[10 µM]	5.6%	?	8.9%
SMILES	PNC assembly inh	HPGD block	HTT ATP protect	HttQ103 aggreg	ALDH1A1 inh	RGS12 GoLoco inh
Cn1c(C(=O)N2CCCc3ccccc32)cc2sccc21	-7.5	15.8µM*	-0.1%	5.4%	7.94µM*	8.6%
COc1ccc(NC(=O)CSc2c3c(nc4ccccc24)CCC3)c(OC)c1	-12.5	-2.5%	19.7%[10 µM]	4.6%	8.2%	8.1%
CC(=O)c1cccc(NC(=S)NC(=O)c2ccccc2Cl)c1	-29.4	20µM*	13.0%[10 µM]	12.1%	?	10.2%
COc1ccc(-c2ccc(-c3cc(=O)oc4cc(C)cc(C)c34)cc2)cc1	.	-21.4%	-97.3%	.	?	10.6%[88.7 µM]
Cc1nnc(SCC(=O)c2ccc([N+](=O)[O-])cc2)s1	.	.	26.5%[10 µM]	-6.3%	?	3.3%
O=C(NCCCn1ccnc1)c1cc(-c2ccc3c(c2)OCO3)on1	-91.4*	-16.3%	-5.5%	-0.7%	4.5%	11.5%
O=S(=O)(NCCOCC(F)(F)F)c1ccc2oc3ccccc3c2c1	16.9	?	-26.3%	?	8.91µM*	6.8%
CCC(c1nnnn1Cc1ccco1)N(Cc1cc2cc(C)cc(C)c2[nH]c1=O)CC1CCCO1 (stereo not given)	4.0	-14.8%	-10.2%	12.2%	12.6µM*	10.6%
O=C(c1ccc(C(F)(F)F)cc1)N1CCC(=O)N(C(COCc2ccc(C(F)(F)F)cc2)Cc2ccccc2)CC1 (stereo not given)	25.8	?	.	-22.0%	-5.2%	-7.9%
O=C(Nc1ccc2c(c1)OCCO2)C1CCN(C(=O)c2ccc([N+](=O)[O-])cc2)CC1	.	.	-36.4%	8.5%	-6.1%	3.4%
O=C(CNC(=O)c1cccs1)N/N=C/c1c[nH]c2ccccc12	.	.	-19.6%	-2.0%	-0.6%	4.6%
COC(=O)C/C=C\[C@@H](C)[C@@H]1C=C[C@H](OC(C)=O)[C@H](COC(C)=O)O1	.	.	-32.1%[10 µM]	.	-8.9%[13.5 µM]	.
O=C1N=c2ccccc2=C1c1sc(=S)n(-c2ccc(O)cc2)c1O	.	.	11.0%[10 µM]	15.0%[9.22 µM]	-1.1%	0.7%
C#CCCCO/N=C1/C[C@@H](O)[C@@H](O)[C@@H]2[C@H]3C(=O)N(c4ccc(F)cc4F)C(=O)[C@@H]3CC[C@H]12	.	.	-1.7%[10 µM]	.	8.8%[13.5 µM]	.
N[C@H](C(=O)O)[C@H]1C[C@H]1C(=O)O	.	.	-51.4%	.	15.3%	1.4%
Cc1csc(NC(=O)C(CC(C)C)NS(=O)(=O)c2ccc3c(c2)oc(=O)n3C)n1 (stereo not given)	-81.7*	-14.0%	-13.9%	18.7%	1.2%	9.0%
CCOc1ccc(Nc2nc(NCC3CCCO3)c3ccccc3n2)cc1 (stereo not given)	.	.	-35.2%	14.1µM*	?	11.7%

From PubChem BioAssay
